GPR151 activ – human GPR151 activation | Q8TDV0 | PathHunter beta-arrestin GPR151 cells, luminescence | activation, % at 11.2 µM | actives 1% (n = 650,000); in the data active = activation above about 4.9%;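 also: 0% = median of compound wells and 100% = cells with positive control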
Target sequence (Q8TDV0 whole entry, looked up): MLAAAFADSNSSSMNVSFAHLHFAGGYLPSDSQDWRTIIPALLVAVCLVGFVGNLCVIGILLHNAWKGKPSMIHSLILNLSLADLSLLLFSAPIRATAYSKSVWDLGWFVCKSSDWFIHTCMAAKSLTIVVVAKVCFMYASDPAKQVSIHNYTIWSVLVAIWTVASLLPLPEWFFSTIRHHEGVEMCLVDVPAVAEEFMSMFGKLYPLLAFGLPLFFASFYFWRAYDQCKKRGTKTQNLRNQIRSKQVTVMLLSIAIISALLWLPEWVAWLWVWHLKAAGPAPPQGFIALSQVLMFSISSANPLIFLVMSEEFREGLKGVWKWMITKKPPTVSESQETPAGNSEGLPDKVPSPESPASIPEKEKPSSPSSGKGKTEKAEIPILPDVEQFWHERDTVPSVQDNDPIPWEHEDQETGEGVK
MITF primary – human MITF inhibition, primary screen; O75030; AlphaScreen MITF homodimerization, bead proximity signal; inhibition, % at 2.6 µM; actives 0.91% (n = 650,000); AID 1259374; in the data active = inhibition above about 50%;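 also: 0% = vehicle wells with protein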
FBW7 activator – human FBW7 E3 ligase activation, primary screen; actives 0.13% (n = 650,000); AID 1259310; AlphaScreen FBW7–phospho-cyclin E peptide binding, activator screen; normalized activity (activation), % at 26.1 µM; Q969H0; in the data active = normalized activity above about 1.9%;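 also: purified mutant Fbw7 with reduced substrate affinity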
TEAD-YAP inh – TEAD-YAP interaction inhibition. HEK-TIYL cells, TEAD-Gal4/YAP UAS-luciferase luminescence. inhibition, % at 9.12 µM. actives 1.4% (n = 640,000). AID 1259422; in the data active = inhibition above about 32%;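 also: 0% = median of test compound wells and 100% = reference inhibitor wells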
MITF inh conf – confirmation of human MITF inhibitors. shares compounds with MITF primary. AlphaScreen MITF homodimerization, biotin/His-MITF beads. inhibition, % at 2.6 µM. actives 16% (n = 4,700). AID 1259372;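 active = inhibition above a cutoff derived from the DMSO control wells, cut at about 28% in these data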;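 also: 0% = MITF dimer wells with DMSO only; inhibitors lower the bead chemiluminescence by keeping MITF from dimerizing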
AlphaScreen intf2 – counter-screen: compounds optically interfering with AlphaScreen. actives 7.6% (n = 4,700). LysRS AlphaScreen counterscreen, signal interference, triplicate. AID 1259376. shares compounds with MITF primary. inhibition, % at 2.6 µM;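 active = inhibition above a cutoff derived from the DMSO control wells, cut at about 30% in these data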
The depositor's hits bear a star. Most compounds without a hit are left out; they make up all but 3.5% or so of the library.

How did COc1cc(CN2CCN(Cc3cccc(Br)c3)CC2)cc(OC)c1OC do in these assays?
GPR151 activ: 0; MITF primary: 69*; FBW7 activator: 0; TEAD-YAP inh: 7; MITF inh conf: 8; AlphaScreen intf2: 13

What do the screens show for `CCOC(=O)c1ccc(OCC(O)CN2CCCC2)cc1` (centres undefined)?
GPR151 activ: 4; MITF primary: 52*; FBW7 activator: 0; TEAD-YAP inh: -3; MITF inh conf: 10; AlphaScreen intf2: 8

What do the screens show for `CCc1ccc(C(=O)Nc2cccc(C)c2N2CCC3(CC2)OCCO3)o1`?
GPR151 activ: 1; MITF primary: 6; FBW7 activator: 0; TEAD-YAP inh: 3

Results for COc1ccc(NCC(=O)N/N=C/c2cc(OC)ccc2O)cc1 ?
GPR151 activ: -1; MITF primary: 4; FBW7 activator: 0; TEAD-YAP inh: -2

How did CCN1CCN(CCOc2ccc(C)cc2Br)CC1 do in these assays?
GPR151 activ: 1; MITF primary: 24; FBW7 activator: 0; TEAD-YAP inh: 0

Results for CCC(=O)c1ccccc1OCCN1CCN(Cc2ccccc2)CC1 ?
GPR151 activ: 1; MITF primary: 66*; FBW7 activator: 0; TEAD-YAP inh: 14; MITF inh conf: 7; AlphaScreen intf2: 3

Results for O=C(c1cccs1)N1CCN(c2ccc([N+](=O)[O-])cc2F)CC1 ?
GPR151 activ: -1; MITF primary: 62*; FBW7 activator: 0; TEAD-YAP inh: -1; MITF inh conf: 3; AlphaScreen intf2: -1

How did Cc1cc(NCCOc2ccccc2)nc(Nc2ccccc2)n1 do in these assays?
GPR151 activ: 1; MITF primary: 0; FBW7 activator: 0; TEAD-YAP inh: 9

Results for COc1cc(C(=O)NC(c2ccc(Cl)cc2)c2c(O)ccc3ccccc23)cc(OC)c1OC (centres undefined) ?
GPR151 activ: -1; MITF primary: 7; FBW7 activator: 0; TEAD-YAP inh: 8

How did CCOc1ccc(/C(O)=C2/C(=O)C(=O)N(CCCN(C)C)C2c2ccc(F)cc2)c(C)c1 (centres undefined) do in these assays?
GPR151 activ: 0; MITF primary: -2; FBW7 activator: 0; TEAD-YAP inh: 1

Results for COc1ccc(OC)c(CN2CCN(C3CCC(c4ccccc4)CC3)CC2)c1 (centres undefined) ?
GPR151 activ: 0; MITF primary: 54*; FBW7 activator: 0; TEAD-YAP inh: -4; MITF inh conf: -2; AlphaScreen intf2: 10

Results for O=C(CCc1ccccc1)Nc1ccc(C(=O)N2CCCCC2)cc1 ?
GPR151 activ: 0; MITF primary: -15; FBW7 activator: 0; TEAD-YAP inh: 3

Results for CCN(CC)S(=O)(=O)c1cc(C(=O)Nc2ccc(Cl)cc2)ccc1Br ?
GPR151 activ: 2; MITF primary: 72*; FBW7 activator: 0; TEAD-YAP inh: -28; MITF inh conf: -6; AlphaScreen intf2: -1

How did O=C(CN1CCCC1)Nc1ccccc1N1CCCCC1 do in these assays?
GPR151 activ: -1; MITF primary: 62*; FBW7 activator: 0; TEAD-YAP inh: -2; MITF inh conf: 9; AlphaScreen intf2: 14

Results for CCn1nnc(NC(=O)c2ccccc2)n1 ?
GPR151 activ: -1; MITF primary: 58*; FBW7 activator: 0; TEAD-YAP inh: -25; MITF inh conf: -19; AlphaScreen intf2: -2

How did C=CCNC(=O)C1CCCN1C(=O)NC1CCCCC1 (centres undefined) do in these assays?
GPR151 activ: 1; MITF primary: 66*; FBW7 activator: 0; TEAD-YAP inh: 9; MITF inh conf: 5; AlphaScreen intf2: 10

How did O=C(NCC1(c2cccs2)CCOCC1)C1CC1 do in these assays?
GPR151 activ: 2; MITF primary: 6; FBW7 activator: 0; TEAD-YAP inh: -8

What do the screens show for `O=C(Nc1ncc(S(=O)(=O)c2ccc([N+](=O)[O-])cc2)s1)c1ccccc1CCc1ccccc1`?
GPR151 activ: 1; MITF primary: 1; FBW7 activator: 1; TEAD-YAP inh: 1

Results for O=C(Nc1ccc2[nH]ncc2c1)c1ccc(O[C@H]2CCNC2)nc1 ?
GPR151 activ: -1; MITF primary: -2; FBW7 activator: 0; TEAD-YAP inh: 4

What do the screens show for `COc1cccc(NC(=O)c2ccc(S(=O)(=O)NCc3ccccc3)cc2)c1`?
GPR151 activ: 0; MITF primary: 11; FBW7 activator: 0; TEAD-YAP inh: 10

Results for CCOc1ccccc1OCCCN1CCN(CC)CC1 ?
GPR151 activ: 0; MITF primary: 67*; FBW7 activator: 0; TEAD-YAP inh: 1; MITF inh conf: 9; AlphaScreen intf2: 13

What do the screens show for `COc1cc(CN2CCN(Cc3ccccc3C(F)(F)F)CC2)cc(OC)c1O`?
GPR151 activ: -1; MITF primary: 68*; FBW7 activator: 0; TEAD-YAP inh: -1; MITF inh conf: 2; AlphaScreen intf2: 23

Results for COc1ccccc1-c1nc2cc(NC(=O)c3ccc(F)cc3)ccc2o1 ?
GPR151 activ: 0; MITF primary: 0; FBW7 activator: 0; TEAD-YAP inh: 4

Results for O=C(N/N=C/c1ccc(O)cc1)c1ccccn1 ?
GPR151 activ: -7; MITF primary: 5; FBW7 activator: 0; TEAD-YAP inh: -24

How did OC(COC1CCCc2ccccc21)CN1CCN(Cc2ccc3c(c2)OCO3)CC1 (centres undefined) do in these assays?
GPR151 activ: 1; MITF primary: 80*; FBW7 activator: 0; TEAD-YAP inh: -5; MITF inh conf: 12; AlphaScreen intf2: 10

How did COc1cc(Nc2nc(Nc3ccc(C(F)(F)F)cc3)nc3c2ncn3Cc2ccc(C(F)(F)F)cc2)cc(OC)c1OC do in these assays?
GPR151 activ: 1; MITF primary: -2; FBW7 activator: 0; TEAD-YAP inh: 6

What do the screens show for `Clc1ccccc1CN1CCN(C2C3CC4CC(C3)CC2C4)CC1` (centres undefined)?
GPR151 activ: 1; MITF primary: 75*; FBW7 activator: 0; TEAD-YAP inh: 3; MITF inh conf: 12; AlphaScreen intf2: 15

How did COC(=O)c1c(NC(=O)CSc2nc(C)nc3sc4c(c23)CCC4)sc2c1CCC2 do in these assays?
GPR151 activ: 0; MITF primary: -5; FBW7 activator: 0; TEAD-YAP inh: -4

What do the screens show for `CCOc1cc(/C=C2/C(=N)N3N=C(CC(C)C)SC3=NC2=O)ccc1OCc1ccccc1`?
GPR151 activ: 0; MITF primary: 4; FBW7 activator: 0; TEAD-YAP inh: 5

How did Cc1cc(OCCn2ccnc2)cc(C(C)C)c1 do in these assays?
GPR151 activ: 0; MITF primary: 57*; FBW7 activator: 0; TEAD-YAP inh: -5; MITF inh conf: 5; AlphaScreen intf2: -1

Results for CCOC(=O)c1sc2nc(SCC(=O)Nc3ccc(OCC)cc3)n(Cc3ccccc3Cl)c(=O)c2c1C ?
GPR151 activ: 2; MITF primary: 2; FBW7 activator: 0; TEAD-YAP inh: -6

How did COc1ccc(CN2CCN(Cc3c[nH]c4ccccc34)CC2)c(OC)c1OC do in these assays?
GPR151 activ: 0; MITF primary: 62*; FBW7 activator: 0; TEAD-YAP inh: 3; MITF inh conf: 6; AlphaScreen intf2: 7

What do the screens show for `CC(=O)N1CC(C)Sc2cc(S(=O)(=O)N3CCCCC3)ccc21` (centres undefined)?
GPR151 activ: 2; MITF primary: 5; FBW7 activator: 0; TEAD-YAP inh: 5
